Assay results taken from ChEMBL document CHEMBL4513216, “Probing the Open Global Health Chemical Diversity Library for Multistage-Active Starting Points for Next-Generation Antimalarials” (ACS Infect Dis, 2020).
About 2,700 (4%) of roughly 68,000 compounds showed an effect of 50% or more. The sample holds strong results, similar compounds and a random draw of the others, so the mix is not that of the screen.

The compounds below were run on Plasmodium berghei (assay: Screen against P. berghei liver stage (PbLuc), transformed with Luciferase, at 2uM). Conditions: tested at 2 uM.
Assay type: functional, HepG2

Going from F[C@@H]1CN(Cc2cccnc2)C[C@@H]1OCc1nc2ccccc2[nH]1 to C[C@]1(O)CCN(Cc2ncccc2F)C[C@@H]1Oc1ccccc1, the INHIBITION rises from 20.41% to 51.99%.

Going from O=C(Cc1ccco1)N1C[C@H]2CCC[C@@]2(COCC2CC2)C1 to COC[C@@]12CCC[C@@H]1CN(C(=O)Cc1ccco1)C2, the INHIBITION rises from 8.17% to 53.08%.

First: O=C(Cc1ccco1)N1C[C@H]2CCC[C@@]2(COc2cccnc2)C1
Second: Cn1cccc1C(=O)N1CCO[C@@H]2CN(Cc3ccco3)C[C@@H]2C1
The INHIBITION of the first is lower: -75.76% for the first, 35.64% for the second.

First: CCn1ccnc1CN1CCN(c2ncnc3ccsc23)CC1C (centres undefined)
Second: CCn1ccnc1CN1CCN(C(C)C(=O)NCc2ccco2)CC1 (centres undefined)
The INHIBITION of the first is lower: -115.54% for the first, -17.18% for the second.

Compared with O=C(c1cnc(O)cc1O)N1CCCC(CCc2ccccc2F)C1 (centres undefined), Cc1ncc(CNC(=O)CCc2ccccc2F)c(C2CCCN2C)n1 (centres undefined) is lower in INHIBITION: 29.41% for the first, 4.66% for the second.

Compared with COCCN1CCCC2(CCN(c3ncnc(C)c3C)C2)C1=O (centres undefined), COCCN1CCCC2(CCN(c3nccnc3N(C)C)C2)C1=O (centres undefined) is lower in INHIBITION: 24.05% for the first, -38.59% for the second.

Going from COCCN1CCCC(O)(CN2CCCN(c3ncccn3)CC2)C1=O (centres undefined) to COCCN1CCCC(O)(CN2CCN(c3ncccc3C)CC2)C1=O (centres undefined), the INHIBITION rises from 31.35% to 75.47%.

First: COCCN1CCCC2(CCN(c3nccc4ccccc34)C2)C1=O (centres undefined)
Second: COCCN1CCCC(O)(CN2CCN(c3cc(C)ccn3)CC2)C1=O (centres undefined)
The INHIBITION of the first is higher: 50.61% for the first, 17.6% for the second.

Compared with CCS(=O)(=O)N1CCC2(CN(c3cc(OC)ncn3)C2)C1, CCCc1nnsc1C(=O)NCC1CCN(S(C)(=O)=O)CC1 is lower in INHIBITION: 35.37% for the first, -4.49% for the second.

Going from CC(OCC1CC1)C(=O)Nc1cccc(C(=O)Nc2ccncc2)c1 (centres undefined) to O=C(O)c1sccc1Oc1ccc(NC(=O)C2CC2)cc1, the INHIBITION rises from 10.72% to 19.62%.

First: CC(C)C[C@H](N)c1nnc(SCC(N)=O)o1
Second: Cc1nnc(SCC(=O)c2cc3c(cc2Cl)NC(=O)C3)o1
The INHIBITION of the first is lower: 31.02% for the first, 54.73% for the second.

Compared with Cc1n[nH]c(C)c1CNC(=O)CSCc1ccccc1Cl, Cc1ncc(CNC(=O)CCc2cccs2)c(C2CCCN2C)n1 (centres undefined) is lower in INHIBITION: 37.77% for the first, -14.56% for the second.

Going from CCSc1ccc(C(=O)N2CCC3(CCC(=O)N(C)C3)CC2)s1 to CNC(=O)CN1CCOCC12CCN(C(=O)c1ccccc1)CC2, the INHIBITION falls from -12.89% to -41.11%.

First: CSC1(CNc2ccc(Br)cn2)CCOCC1
Second: c1ccc(-c2nc(CCNC3CCOC4(CCOCC4)C3)no2)cc1 (centres undefined)
The INHIBITION of the first is lower: 30.06% for the first, 58.53% for the second.

Going from Cc1cc(C)cc(NC(=O)Nc2c(O)c3ccccc3oc2=O)c1 to Cc1cnn(CCCNC(=O)NC(C)C(=O)Nc2ccccc2)c1 (centres undefined), the INHIBITION falls from 19.49% to -17.39%.

First: Nc1nnc(SCC(=O)c2cc3c(cc2Cl)NC(=O)C3)s1
Second: Cc1nnc(SCC(=O)c2cc3c(cc2Cl)NC(=O)C3)s1
The INHIBITION of the first is higher: 9.42% for the first, -21.29% for the second.

Compared with CCCNC(=O)C(C)n1nc(-c2ccc(C)o2)cc(N)c1=O (centres undefined), CNC(=O)Cc1ccc(NC(=O)NCc2nc(C)sc2C)cc1 is higher in INHIBITION: 0.86% for the first, 45.82% for the second.

First: Cc1ccc(CN2C[C@H]3CN(C(=O)c4ccno4)CCN3C2=O)cc1
Second: Cn1cc(N2CCC3(CCCN(Cc4ccc(F)cc4)C3)C2=O)cn1 (centres undefined)
The INHIBITION of the first is lower: 2.66% for the first, 51.26% for the second.

Going from CC(C)CC(C)NCCCN1CCCN(C)CC1 (centres undefined) to Cc1cnn(CC2CCCCN2CCCS(N)(=O)=O)c1 (centres undefined), the INHIBITION falls from 19.13% to 8.1%.

First: Cc1occc1CNC(=O)C1(C)CCCN1C(=O)c1ccccc1 (centres undefined)
Second: Cc1occc1CNC(=O)C1(C)CCCN(C(=O)c2ccccc2)C1 (centres undefined)
The INHIBITION of the first is lower: 22.34% for the first, 52.08% for the second.

First: CC(C)C(=O)N1CCC12CCCN(C(=O)c1ccccc1)C2 (centres undefined)
Second: O=C(Nc1ccccc1)N1CCc2nc(C(=O)N3CCCC3)sc2CC1
The INHIBITION of the first is higher: -1.55% for the first, -18.86% for the second.

Going from Cc1c(C2CCCN(C(=O)c3cccnc3)C2)n2c(nc1=O)CCC2 (centres undefined) to Cn1cc(CN2CCCC3(CCN(c4cccnc4)C3=O)C2)cn1 (centres undefined), the INHIBITION rises from -16% to -7.09%.

Going from Cn1cc(CN2CCC3(CCN(c4cnn(C)c4)C3=O)C2)cn1 (centres undefined) to Cn1cc(N2CCC3(CCCN(Cc4ccoc4)C3)C2=O)cn1 (centres undefined), the INHIBITION rises from 13.61% to 25.4%.

Compared with COc1ccc(CN2CCC3(CCN(c4cccnc4)C3=O)C2)cc1 (centres undefined), COc1ccc(CN2CCC3(CC2)CCN(c2cnn(C)c2)C3=O)cc1 is higher in INHIBITION: 0.83% for the first, 65.32% for the second.

Compared with Cn1ncc2c1CCCN(C(=O)C1CCC1)C2, Cc1ncoc1C(=O)N1CCOC(CC2CCCCC2)C1 (centres undefined) is lower in INHIBITION: 7.46% for the first, -78.64% for the second.

Going from Cc1nccnc1CCC1COCCN1C(=O)CCc1c(C)noc1C (centres undefined) to Cc1ncc(CNC(=O)CCc2c(C)noc2C)c(C2CCCN2C)n1 (centres undefined), the INHIBITION rises from -12.6% to 58.18%.

First: COc1cccc(-c2noc(-c3ccc(NCC4CC4)nc3)n2)c1OC
Second: COc1cc(CN(C(=O)Nc2cccnc2OC)C2CC2)ccc1O
The INHIBITION of the first is lower: -57.64% for the first, -34.31% for the second.

Compared with CC(C)(C)CN1CCC[C@H]1c1nc(-c2cncnc2N)no1, CCc1nnc2n1CCN(C(=O)c1cnc3c(cnn3C(C)C)c1)C2 is higher in INHIBITION: -10.21% for the first, 24.05% for the second.

Compared with Cn1nc2c(cc1=O)CN(Cc1nnc(-c3ccco3)o1)CC2, Cc1nc(C)n(CC(=O)N2CCc3ncc(Cl)cc3C2)n1 is higher in INHIBITION: -32.49% for the first, 44.9% for the second.

Compared with Cc1cc2n(n1)CCN(c1nc(N(C)C)nc3c1CCNC3)C2, Cc1nnc2n1CCN(C(=O)c1cnc3c(cnn3C(C)C)c1)C2 is higher in INHIBITION: 15.46% for the first, 17.48% for the second.

First: CC(=O)N1CCC(N2CCOC(CC3CCCCC3)C2)CC1 (centres undefined)
Second: CC(=O)N1CCC(C(=O)N2CCOC(CC3CCCCC3)C2)CC1 (centres undefined)
The INHIBITION of the first is higher: 56.69% for the first, 38.49% for the second.

Going from COc1cccc(CC2CN(C3CCN(C(C)=O)CC3)CCO2)c1 (centres undefined) to CNC(=O)CN1CCOCC12CCN(CCc1ccccc1)CC2, the INHIBITION rises from 17.75% to 53.08%.

Compared with CN(C)C(=O)N1CCC(C(=O)N2CCOC(CC3CCCCC3)C2)CC1 (centres undefined), O=C(C1CCOCC1)N1CCOC(CC2CCCCC2)C1 (centres undefined) is lower in INHIBITION: 54.77% for the first, 28.91% for the second.

First: CC(C)c1nc2c(n1C)CCN(CCS(=O)(=O)c1ccccc1)C2
Second: CN1C(=O)C(C)(C)COc2cc(NS(=O)(=O)Cc3ccccc3)ccc21
The INHIBITION of the first is higher: 18.35% for the first, -18.38% for the second.

First: Cc1ccc(CNC2(Cc3cc(-c4ccc(F)cc4)on3)COC2)o1
Second: Cc1ccc(C(=O)N2CCO[C@H]3[C@H](OCc4ccccn4)CC[C@@H]32)o1
The INHIBITION of the first is higher: 44.15% for the first, 30.96% for the second.

Compared with CN(C)c1cc(CNc2cncc(-n3cccn3)n2)ccn1, Cc1cnc(CN(Cc2cccc(O)c2)CC2CC2)cn1 is higher in INHIBITION: -15.92% for the first, -14.45% for the second.

Compared with COc1ccc2c(c1)CC(C1CCOCC1)N(C(=O)c1ccn(C)n1)C2 (centres undefined), Cc1ncc(CN(C)C(=O)Nc2cccc(C(=O)N3CCOCC3)c2)s1 is higher in INHIBITION: 15.61% for the first, 15.68% for the second.

Going from CC(c1ccco1)N(C(=O)COc1ccc(C#N)cc1)C1CC1 (centres undefined) to OCCn1nccc1C1CCN(CCOc2ccccc2)CC1, the INHIBITION falls from 41.03% to 39.72%.

Compared with OCCn1nccc1C1CCN(CCOc2cccc(F)c2)CC1, Cc1cccc(OCCN2CCC(c3ccnn3CCO)CC2)c1 is lower in INHIBITION: 53.98% for the first, 7.13% for the second.

First: Cc1cc2c(o1)CC(C)(C)CC2NC(=O)CNC(=O)C1CC1 (centres undefined)
Second: CN1C[C@@H](NC(=O)C(C)(C)C)C[C@H]1C(=O)NCc1ncc[nH]1
The INHIBITION of the first is lower: -22.24% for the first, 67.85% for the second.

Going from CNC(=O)CN1CCOCC12CCN(Cc1ccncc1)CC2 to c1cnc2[nH]c(C3CCNCC3)c(CN3CCOCC3)c2c1, the INHIBITION falls from 34.47% to 26.98%.

First: CC(C)c1nc(O)c2nnn(C[C@H]3CCCN(Cc4cccs4)C3)c2n1
Second: Cc1nnc2n1CCN(C(=O)c1cnc3c(cnn3CC(C)C)c1)C2
The INHIBITION of the first is lower: 4.91% for the first, 56.89% for the second.

Compared with CC1(C)CN(C(=O)c2ncc(F)cc2F)CCC1(O)CN1CCOCC1 (centres undefined), CC(C)C(=O)N1CC[C@H]2N(C)CC[C@@]2(C(=O)N2CCOCC2)CC1 is higher in INHIBITION: 31.97% for the first, 35.34% for the second.

First: Cc1nc(Nc2ncc(C)s2)cc(C2CCCN2)n1 (centres undefined)
Second: Cc1nc(C)n(CCC(=O)N2CCc3ncc(Cl)cc3C2)n1
The INHIBITION of the first is lower: -30.88% for the first, 40.31% for the second.

Compared with Cc1cc(C)n(CCCC(=O)N2CCc3ncc(Cl)cc3C2)n1, CCOCC1CN(c2ncc(F)cn2)Cc2cn(CC)nc21 (centres undefined) is lower in INHIBITION: 51.99% for the first, -10.78% for the second.

First: Cc1nnc(CNC(=O)[C@@H]2C[C@H](NC(=O)C(C)(C)C)CN2C)[nH]1
Second: CN1C[C@@H](NC(=O)c2cc(F)cc(F)c2)C[C@H]1C(=O)NCc1ncc[nH]1
The INHIBITION of the first is higher: -4.77% for the first, -7.68% for the second.

First: N#Cc1c(Cl)nsc1NCc1cccnc1OCC(F)(F)F
Second: C[C@]1(O)CCN(Cc2ncccc2F)C[C@@H]1Oc1cccc(F)c1
The INHIBITION of the first is lower: 5.94% for the first, 14.47% for the second.

Compared with Cc1nn(C)cc1Cn1c(=O)cnc2ccccc21, Cc1nn(C)cc1Cn1c(=O)c(C)nc2ccccc21 is higher in INHIBITION: 2.82% for the first, 21.57% for the second.

Going from Cc1nn(C)cc1Cn1c(=O)ccc2ccccc21 to Cc1cccnc1CN1CC[C@@](C)(O)[C@H](Oc2ccccc2)C1, the INHIBITION falls from 51.36% to 37.4%.

Compared with CNC(=O)Cc1ccc(NC(=O)NCC(C)c2ncc(C)s2)cc1 (centres undefined), CNC(=O)Cc1ccc(NC(=O)NCc2ncc(C)s2)cc1 is lower in INHIBITION: 50.59% for the first, 38.67% for the second.

Compared with c1ccc(CN2CCc3ncnc(C4CCOC4)c3CC2)nc1 (centres undefined), c1ccc(Cc2nc(CNC3CCOC4(CCOCC4)C3)no2)cc1 (centres undefined) is higher in INHIBITION: -4.2% for the first, 1.06% for the second.

Going from CCOC(=O)c1cc2n(n1)CCCO2 to c1ccc(Cc2noc(CCNC3CCOC4(CCOCC4)C3)n2)cc1 (centres undefined), the INHIBITION falls from 4.95% to -7.16%.
